# FGF22 binding: binders of recombinant human FGF22 by thermal shift. SYPRO orange fluorescence; percent of sucrose octasulfate shift, DMSO zero. activity (Tm shift, normalised), % at 9.99 µM. 1.5% of 340,000 active. AID 651658;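 active = mean Tm shift, scaled 0 neutral to 100 positive control, at about 1.3% or above, every replicate too, limit read from the data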
# Target sequence (Q9HCT0 whole entry, looked up): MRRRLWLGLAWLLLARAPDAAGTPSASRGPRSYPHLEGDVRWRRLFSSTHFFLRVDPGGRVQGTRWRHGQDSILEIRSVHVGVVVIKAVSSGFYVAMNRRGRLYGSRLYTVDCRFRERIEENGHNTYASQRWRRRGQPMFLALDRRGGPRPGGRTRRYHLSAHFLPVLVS
# INS-1E GSIS act: GLuc luminescence reporter in INS-1E cells, primary screen for activators of glucose-dependent secretion of insulin; INS-1E GLuc reporter insulin secretion, 2-3 h; activation, % at 16.6 µM; 0.61% of 370,000 active;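 active = lowest replicate activation of at least 40%, so every replicate reaches that level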
# ERAP1 HTS inh: inhibitors of human ERAP1 aminopeptidase. inhibition, % at 10.7 µM. recombinant ERAP1, Leu-AMC fluorescence, 60 min. AID 652197. 0.15% of 340,000 active. Q9NZ08;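 active = mean replicate inhibition of at least 30%, or all replicates individually reaching that 30% level; inactive = mean below 30% and not every replicate reaching it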
# SIRT5 block: blocks human SIRT5 desuccinylation of peptide; Q9NXA8; Purified SirT5, succinyl-peptide AMC, trypsin-coupled fluorescence; inhibition, % at 15 µM; 1.1% of 330,000 active; AID 652115; in the data active = inhibition above about 15%
# Casp6 inh: blocks human caspase-6 cleavage activity; P55212; inhibition, % at 12.5 µM; 0.53% of 350,000 active; purified caspase-6, Z-VEID-R110 cleavage fluorescence;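 active = mean inhibition across replicates at least about 35%, with every replicate also reaching that limit, limit read from the data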
# Numbers stand for hits; – = inactive; · = not tested or not shown. A selection: hits, their analogues and other compounds. The true share with any hit is near 3.3%.
SMILES,FGF22 binding,INS-1E GSIS act,ERAP1 HTS inh,SIRT5 block,Casp6 inh
Cc1ccc(NC(=O)c2cc(S(=O)(=O)NCC3CCCO3)ccc2F)cc1 (configuration not stated),–,·,–,·,43
COc1ccc(C(=O)OC(C)CN2CCN(C)CC2)cc1 (configuration not stated),–,–,–,–,–
COc1cccc(C2=NN(C(=O)c3ccco3)C(O)(C(F)(F)F)C2)c1 (configuration not stated),–,–,–,–,–
COCCN(C(=O)CCc1nnc(CCc2c[nH]c3ccccc23)o1)C(C)C,44,–,–,–,–
C[C@H](CO)N1C[C@H](C)[C@H](CN(C)CC2CC2)Oc2ccc(NC(=O)C3CC3)cc2CC1=O,–,–,–,–,–
Clc1ccc(OCc2cc(-c3ccccc3)no2)cc1Cl,–,–,–,–,–
CC(=O)NC1=NC(=O)/C(=C/N2CCCCC2)S1,·,–,·,·,·
O=C(C[C@H]1CC[C@H](NC(=O)c2ccc(F)cc2)[C@@H](CO)O1)NCc1ccncn1,–,–,–,–,–
O=C(O)c1cc(O)c2c(c1)[C@@H]([C@H]1c3cc(C(=O)O)cc(O)c3C(=O)c3c(O[C@@H]4O[C@H](CO)[C@@H](O)[C@H](O)[C@H]4O)cccc31)c1cccc(OC3O[C@H](CO)[C@@H](O)[C@H](O)[C@H]3O)c1C2=O (some centres not stated),–,–,–,–,90.8
CC(C)NC(=O)Nc1ccc2c(c1)C(=O)N([C@H](C)CO)C[C@H](C)[C@@H](CN(C)C(=O)NC1CCCCC1)OCCCC[C@@H](C)O2,–,–,–,–,–
CC(=O)OCC1=C(C(=O)O)N2C(=O)C(NC(=O)c3ccc(COc4c(C)cccc4Cl)o3)C2SC1 (configuration not stated),–,–,–,–,40
C[C@H](NC(=O)C[C@H]1CC[C@H]2[C@@H](COC[C@H](O)CN2Cc2cc(F)ccc2F)O1)c1ccccc1,–,–,–,–,–
COc1ccc(CNC(=O)N2CCN(c3ccccc3)CC2)cc1,–,–,–,16,–
O=C(Cc1ccccc1)c1c[nH]c(C(=O)NCc2ccncc2)c1,43,–,–,–,–
CCOC(=O)N1CCN(C2=C(NS(=O)(=O)c3ccc(Br)cc3)C(=O)c3ccccc3C2=O)CC1,–,·,–,·,–
C[C@H]1CN([C@@H](C)CO)C(=O)c2cc(NS(=O)(=O)c3ccc(Cl)cc3)ccc2O[C@H]1CN(C)Cc1ccc(Cl)c(Cl)c1,–,–,–,23,·
C[C@H]1CN(C)C(=O)c2cc(N(C)C)ccc2O[C@H]1CN(C)S(C)(=O)=O,·,–,·,·,·
O=C(/C=C\c1ccco1)c1ccc(NC(=O)c2ccco2)cc1,43,–,–,–,–
O=C(N[C@H]1CC[C@H](CCNC(=O)c2cnccn2)O[C@H]1CO)c1ccc2c(c1)OCO2,–,–,–,–,–
C[C@@H]1CN([C@H](C)CO)S(=O)(=O)c2ccc(/C=C/c3ccccc3)cc2O[C@H]1CN(C)C(=O)Nc1ccc(F)cc1,–,–,–,–,–
Cc1nc(NC(=O)CSc2ccc(-c3nc4ccccc4[nH]3)cn2)sc1C,·,51,·,·,·
CCCC#Cc1ccc2c(c1)O[C@@H](CN(C)C(=O)c1ccccc1F)[C@@H](C)CN([C@H](C)CO)S2(=O)=O,–,–,–,20,–
COc1ccccc1N1CCN(C(=O)C(C)CS(=O)(=O)c2ccc3c(c2)NC(=O)CS3)CC1 (configuration not stated),–,–,–,–,68
Cc1ccc(C(O)(C(=O)NN(C(=O)c2ccccc2)c2ccccc2)c2ccc(C)cc2)cc1,–,·,–,–,–
CC(C)NC(=O)N(C)C[C@H]1Oc2c(NC(=O)C3CC3)cccc2C(=O)N([C@H](C)CO)C[C@H]1C,–,–,–,–,–
SMILES,FGF22 binding,INS-1E GSIS act,ERAP1 HTS inh,SIRT5 block,Casp6 inh
CCN(CCC(=O)O)c1ccccc1,·,63,·,·,·
CCOc1ccccc1C(=O)NCC(=O)NCCc1ccc(S(N)(=O)=O)cc1,–,–,–,–,–
O=C(NCC[C@@H]1CC[C@H](NS(=O)(=O)c2ccc(Oc3ccccc3)cc2)[C@H](CO)O1)C1CC1,–,–,–,–,–
COc1cc(OC)c(OC)cc1/C=N/n1c(C)nc2ccccc2c1=O,–,43,–,–,–
CCc1nc2ccccc2c(C(=O)Oc2ccc(C(=O)OC)cc2)c1C,44,–,–,–,–
COc1ccc(CNC(=O)Cn2nc([N+](=O)[O-])cc2C)cc1,–,–,–,–,–

# High-throughput results deposited in PubChem BioAssay by Broad Institute.
